Screens from PubChem BioAssay.
KB-3-1 cytotox: kills parental KB-3-1 adenocarcinoma cells; KB-3-1 viability, CellTiter-Glo ATP luminescence, 72 h; Potency, µM (titrated, usually from 46.1 µM), actives largely listed as cytotoxic; 400,000 compounds, 1.4% hits; AID 1347075; further: on the % scale 0 is the no-effect control and ±100 the full control effect; nearly all actives have a fitted effect of over 60% in size
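KB-3-1 parental drug-naive adenocarcinoma cells in DMEM/10% FBS, incubated 72 h at 37 C with pin-transferred compounds across a concentration series. Viability by CellTiter-Glo luminescence; concentration-response curves fitted after normalization.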
HT1080 IDH1KD tx: kills HT-1080 cells with IDH1 knockdown; HT-1080 IDH1 knockdown viability, ATP luminescence, 48 h; Potency, µM (titrated, usually from 46.1 µM), without a hit: top-dose activity, negative = toxicity, usual class: cytotoxic; 360,000 compounds, 2% hits;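 further: 0% = DMSO wells and -100% = cell-free medium wells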
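IDH1KD HT-1080 cells, 750/well, RPMI + 5% FBS; compound pinned after 2 h settling; 48 h, 37 °C; CellTiter-Glo luminescence; % activity normalised to DMSO and no-cell wells; curves fitted, classed by r2 and efficacy.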
SW480 rerep: DNA re-replication induction in SW480 cells; SW480 DNA re-replication, Hoechst DNA content imaging, 48 h; AID 624297; 340,000 compounds, 1.8% hits; Potency, µM (doses to about 46.1 µM), for the others: at the highest dose re-replication activation, usual class: activators; further: % of control where 0% means no effect; nearly all actives have a fitted effect of over 55% in size
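Image-based read-out: total Hoechst fluorescence of nuclei (405 nm excitation, 500-530 nm emission), with hits raising the fraction of high-intensity nuclei. SW480 colon cells incubated 48 hr with compounds at 37 C.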
MCF10A rerep: DNA re-replication induction in MCF 10a cells. MCF 10A DNA re-replication, Hoechst nuclear intensity, 48 h. Potency, µM (titrated, usually from 46.1 µM), without a hit: at the highest dose activity, positive = re-replication, usual class: activators. 350,000 compounds, 2.9% hits. AID 624296; further: % of control where 0% means no effect; nearly all actives have a fitted effect of over 50% in size
HT1080-NT tox: kills 2HG-producing HT-1080-NT fibrosarcoma cells; 360,000 compounds, 1.6% hits; Potency, µM (highest dose often 46.1 µM), without a hit: at the highest dose activity, negative = less viability, usual class: cytotoxic; HT-1080-NT fibrosarcoma viability, CellTiter-Glo ATP luminescence, 48 h;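 further: NT is the 2HG producing partner of a matched IDH1 knockdown line; 0% = DMSO-treated cells and -100% = media-only wells without cells; nearly all actives have a fitted effect of over 55% in size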
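Viability by CellTiter-Glo luminescence after 48 h compound exposure at 37C of HT-1080-NT cells (750/well, RPMI, 5% FBS). % activity scaled between DMSO wells and medium-only wells, then curve-fitted and categorized by curve class.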
KB-V1 cytotox: KB-V1 MDR subline cytotoxicity; 400,000 compounds, 3.4% hits; Potency, µM (titrated, usually from 46.1 µM), most hits filed as cytotoxic; KB-V1 MDR cells viability, CellTiter-Glo, 72 h; AID 1347076; further: on the % scale 0 is the no-effect control and ±100 the full control effect; nearly all actives have a fitted effect of over 60% in size
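Cells of the MDR subline KB-V1 are plated, dosed with compound at multiple concentrations, and incubated 72 h at 37 degrees C; CellTiter-Glo is then added and luminescence read after 10 min.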
Numbers without * were called inactive; i = inactive; ? = inconclusive; . = no result given; [ ] = remark or other dose. Most compounds without a hit are left out; they make up all but 8% or so of the library. The call rests on the fitted dose curve; in most records, active means well fitted curve in the direction sought with a large enough effect; inconclusive means small, poorly fitted or top-dose-only effect, or another doubt; inactive means no such curve, though single readings can be large; an effect the other way counts as inactive or inconclusive. Potency means the concentration at half of the fitted maximal effect.

SMILES	KB-3-1 cytotox	HT1080 IDH1KD tx	SW480 rerep	MCF10A rerep	HT1080-NT tox	KB-V1 cytotox
COc1ccc2c(c1)N(C[C@@H](C)CN(C)C)c1ccccc1S2	.	.	-4.8%[20.6 µM]	2.6%[20.6 µM]	.	.
CCOc1ccccc1N(CC)C(=O)c1cc2c(=O)n(CC)c3ccccc3c2s1	?	.	.	.	.	20.6µM*
Cc1nc(Nc2cccc(F)c2)c2oc3ccccc3c2n1	i	-21.7%	1.3%	17.2%	-13.8%	i
O=C(Nc1ccccc1C(F)(F)F)C1CCCC1	i	4.6%	-4.8%	0.0%	12.4%	i
CC(C)Sc1nnc([C@H](Cc2c[nH]c3ccccc23)NC(=O)OC(C)(C)C)o1	i	3.3%	-15.8%	328.1%[0.0737 µM]	0.3%	i
Cc1cc(-c2nc(C)c(-c3nnc(SCC(=O)Nc4cc(Cl)cc(Cl)c4)n3C)s2)no1	i	4.4%	-3.8%	11.5%	?	i
CCc1ccc(Nc2nnc(SCC(=O)Nc3sccc3C(N)=O)s2)cc1	?	?	?	16.4µM*	-29.9%	?
O=C(CN1C(=O)/C(=C/c2cccc(Br)c2)SC1=S)NCCCN1CCOCC1	.	-29.9%	12.4%	-0.1%	-12.3%	.
COc1ccc(CNS(=O)(=O)c2cc(-c3cc(C)no3)ccc2OC)cc1OC	?	11.2%	-35.0%	0.3%	9.9%	i
COc1ccc(OC)c(/C=N/NC(=O)c2ccc(=O)[nH]n2)c1	i	-0.7%	-12.7%	-0.7%	-2.4%	?
COc1ccc(C(O)c2nc(-c3ccc4ccccc4c3)cs2)cc1 (stereo not drawn)	i	-14.1%	.	.	-28.3%	i
O=C(O)c1ccccc1C=NNc1ccc([N+](=O)[O-])cn1	i	-1.6%	-2.5%	-23.0%	?	i
CC12c3ccccc3C(c3ccccc31)C1C(=O)N(c3ccncc3)C(=O)C12 (stereo not drawn)	i	-23.0%	-5.2%	-1.1%	-17.2%	i
Cc1ccc(C(O)c2nccn2C)o1 (stereo not drawn)	i	-6.1%	10.4%	5.8µM*	-2.3%	i
COc1ccccc1C(=O)Nc1ccc2c(c1)OCO2	i	-23.6%	-7.6%	-7.0%	-7.1%	i
Cc1nc(NC(C)c2ccccc2)c2c3c(sc2n1)CCC3 (stereo not drawn)	?	-2.0%	?	10.3µM*	-0.7%	i
Cc1ccc(Nc2cccccc2=O)cc1	i	29.1µM*	-11.5%	-46.7%	-3.9%	i
Cc1cccc(NC(=O)NNC(=O)c2cc(-c3ccccc3Cl)nc3ccccc23)c1	i	?	17.2%	?	?	i
CCN1/C(=C\C(=S)Nc2ccccc2)Sc2ccccc21	?	9.2µM*	1.8%	6.6%	14.6µM*	i
CC1CCCC(NC(=O)COC(=O)c2cccc(NS(=O)(=O)/C=C/c3ccccc3)c2)C1C (stereo not drawn)	i	-12.1%	.	?	-6.6%	i
O=C(COc1ccccc1Cl)NCCCNC(=O)c1ccncc1	i	-12.3%	0.9%	-2.2%	2.4%	i
O=C(NCC1CCN(c2ccc(S(=O)(=O)N3CCOCC3)cc2)CC1)Nc1ccccc1	i	-2.6%	0.0%	?	-0.7%	i
O=C(CN1C(=O)/C(=C/c2cccc(Cl)c2)SC1=S)NC1C=CS(=O)(=O)C1 (stereo not drawn)	i	0.1%	?	14.6µM*	-10.5%	i
C=CCSc1nnc(CSc2nc3sc4c(c3c(=O)[nH]2)CCCC4)n1-c1ccccc1	i	?	?	?	-16.0%	20.6µM*
CCOc1ccc(NC(=O)c2cc3cc4ccc(C)cc4nc3o2)cc1	i	.	.	.	.	?
SMILES	KB-3-1 cytotox	HT1080 IDH1KD tx	SW480 rerep	MCF10A rerep	HT1080-NT tox	KB-V1 cytotox
CC(Oc1ccc(Cl)cc1Cl)C(=O)Nc1ccc2oc(-c3ccncc3)nc2c1 (stereo not drawn)	?	-9.0%	?	9.2µM*	-4.2%	i
CCc1ccccc1NCC(=O)Nc1ccc(Cl)c(C(F)(F)F)c1	?	?	?	?	?	20.6µM*
O=C(Cn1ncc2c([nH]c3ccccc32)c1=O)NCC1CCN(Cc2ccc(F)cc2)CC1	i	2.2%	0.6%	-0.8%	1.9%	i
CCc1nnc(NC(=O)CSc2nnc(C)n2-c2ccc(C)cc2)s1	i	4.6%	-5.2%	2.2%	7.8%	20.6µM*
N#Cc1c(-c2ccc(F)cc2)c(-c2ccc(F)cc2)nn(CCO)c1=O	3.66µM*	8.2µM*	3.26µM*	5.8µM*	6.51µM*	8.2µM*
CC(C)(C)C(=O)Nc1ccc(Sc2ccc([N+](=O)[O-])cc2)cc1	i	-13.6%	22.9%	?	-13.5%	20.6µM*
CCOC(=O)c1cc(-c2ccc(N3CCOCC3)cc2)nn1-c1ccccc1C(=O)O	i	0.9%	-16.2%	-3.2%	-3.5%	i
COc1ccc(NS(=O)(=O)c2ccc(-c3cnc(C4CC4)o3)cc2)cc1OC	2.06µM*	14.6µM*	3.3%	?	14.6µM*	?
O=C(c1cccn1-c1nnc(N2CCCCC2)s1)N1CCN(c2ccc(Cl)cc2)CC1	i	.	.	.	.	i
Cc1cccc(C(=O)NNC2=CC(=O)CC(C)(C)C2)c1O	i	-22.5%	-4.8%	1.4%	-18.3%	i
CCOC(=O)c1[nH]c2ccccc2c1NC(=O)c1cc(OC)cc(OC)c1	i	.	.	.	.	8.2µM*
CCOC(=O)C1=C[C@@H](C(C)(C)C)N(S(=O)(=O)c2ccc(C)cc2)[C@H]1c1cccc(Cl)c1	?	18.4µM*	.	.	?	i
CN(C1CCCCC1)S(=O)(=O)c1ccc(NC(=S)NC(=O)c2cccs2)cc1	?	7.94µM*	?	2.9%	2.51µM*	?
CCc1nnc(NC(=O)CCS(=O)(=O)c2ccccc2)s1	i	-9.7%	18.4µM*	14.6µM*	-1.3%	i
CCCNC(=O)C1(C)CCN(C(=O)c2ccc(OC(F)F)cc2)C1 (stereo not drawn)	i	12.5%	.	.	13.9%	i
CC1CCCN(CCC(=O)Nc2ccccc2)C1 (stereo not drawn)	i	1.2%	1.0%	-1.0%	-1.0%	i
